In the library only some 6.2% were active in any assay of this set; here they are far more common.
LASV entry inh = Lassa virus entry inhibition; Lassa virus pseudotype entry inhibition, cell reporter; Potency, µM (series often up to 37.9 µM), without a hit: at the highest dose activity change, negative = inhibition, actives largely listed as inhibitors; actives 1.2% (n = 300,000); AID 540256; calls by dose curve; tested in HEK293 cells; also: potency is read from the fitted curve at half-maximal effect; nearly all actives have a fitted effect of over 50% in size
HCMV inh = blocks human cytomegalovirus replication; activity change, negative = inhibition, % at 57.5 µM; actives 4.5% (n = 410,000); HFF cells, HCMV-luciferase reporter, 72 h; active compounds read low; in the data active = activity change below about -60%; inconclusive = no clear call, values can overlap the other calls; inactive = above about -39%
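After 16 h attachment at 37C, HFF cells received test compound and HCMV-luciferase (1 PFU/cell); reporter luminescence read 72 h later, data normalized against buffer-only and known inhibitor Salinomycin.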
FMDV antiviral = foot and mouth disease virus antiviral activity; Potency, µM (titrated, usually from 57.9 µM), inactives show at the highest dose activity change, negative = inhibition, most hits filed as inhibitors; actives 1.2% (n = 410,000); AID 1159524; FMDV antiviral cell-based qHTS; calls by dose curve; tested in HEK293T cells; also: read-out not given here; potency is read from the fitted curve at half-maximal effect; nearly all actives have a fitted effect of over 45% in size
Marburg entry inh = blocks Marburg virus binding to or entry into cells; actives 1.8% (n = 300,000); Potency, µM (titrated, usually from 37.8 µM), for inactives: top-dose activity change, negative = inhibition, actives largely listed as inhibitors; Marburg virus pseudotyped entry inhibition, cell reporter; calls by dose curve; tested in HEK293 cells; also: potency is read from the fitted curve at half-maximal effect
* = called active by the depositor; [ ] = another dose, or the depositor's remark. % is scaled to controls: 0 for no effect and ±100 for the full control effect.

Clc1ccc(CNc2nc(CN3CCOCC3)nc3scc(-c4ccccc4)c23)cc1 was read as LASV entry inh inconclusive, HCMV inh -21, FMDV antiviral 14µM* and Marburg entry inh 20µM*.
`COc1ccc2c(c1)-c1c(sn(-c3ccccc3)c1=S)C(C)(C)N2` gave LASV entry inh -16%, HCMV inh inconclusive, FMDV antiviral inconclusive and Marburg entry inh -12%.
`CC/C(=N\N1CCCCCC1)c1c(O)n(-c2ccccc2C)c(=O)[nH]c1=O` gave LASV entry inh 10µM*, HCMV inh inconclusive, FMDV antiviral inconclusive and Marburg entry inh -21%.
Screening CCc1nn2c(=O)c(S(=O)(=O)Nc3ccc(Cl)cc3)c(C)nc2s1 returned LASV entry inh 3%[46.1 µM], HCMV inh 53, FMDV antiviral -19% and Marburg entry inh -23%[46.1 µM].
For COc1cc(OC)c(NC(=O)c2cnn(-c3ccccc3)c2-n2cccc2)cc1Cl the results were LASV entry inh 1%[46.1 µM], HCMV inh -13, FMDV antiviral -4% and Marburg entry inh 10%[46.1 µM].
Screening O=C1C=C(Nc2ccccc2)c2ccccc2C1=O returned LASV entry inh 7.1µM*, HCMV inh -64*, FMDV antiviral inconclusive and Marburg entry inh inconclusive.
COc1ccccc1C1Nc2ccccc2-n2c(-c3ccccc3)c3c(=O)n(C)c(=O)n(C)c3c21 (configuration not stated) was read as LASV entry inh inconclusive, HCMV inh -96*, FMDV antiviral inconclusive and Marburg entry inh inconclusive.
CC(C)Oc1ccc(CNC(=O)c2cnc3sc(N4CCCC4)nn3c2=O)cc1 was read as LASV entry inh inconclusive, HCMV inh -1 and FMDV antiviral -14%.
`CCN(CC)C(=O)CSC1=C(C#N)C(c2cccs2)C=C(C)N1` (configuration not stated) gave LASV entry inh inconclusive, HCMV inh -16, FMDV antiviral 1% and Marburg entry inh 7.9µM*.
Screening Cc1cc(SCC(=O)c2ccc(O)c(O)c2)nc2ccccc12 returned LASV entry inh -4%, HCMV inh -70*, FMDV antiviral -19% and Marburg entry inh inconclusive.
`COc1ccc(-c2cc3nc(CCl)[nH]c(=O)c3s2)cc1` gave LASV entry inh inconclusive, HCMV inh 69, FMDV antiviral 14µM* and Marburg entry inh inconclusive.
COc1ccc(CCC(C)NCCc2ccccc2)cc1 (configuration not stated) was read as LASV entry inh -29%, HCMV inh inconclusive and Marburg entry inh inconclusive.
For N#Cc1c(-c2ccc(Cl)cc2)n(O)c2ccccc12 the results were LASV entry inh 13µM*, FMDV antiviral 0% and Marburg entry inh 8.9µM*.
Screening O=C(Cc1ccccc1)N1CCN(Cc2ccc([N+](=O)[O-])cc2)CC1 returned LASV entry inh -7%, HCMV inh inconclusive, FMDV antiviral -23% and Marburg entry inh inconclusive.
Screening O=S(=O)(c1ccc(Cl)nc1)N1CCC(Cc2ccccc2)CC1 returned HCMV inh 1 and FMDV antiviral -10%.
CC(C)NC(=O)NC(=O)COC(=O)c1ccccc1O was read as LASV entry inh 7%[46.1 µM], HCMV inh 24, FMDV antiviral 0% and Marburg entry inh -3%[46.1 µM].
Screening CCC(=O)Nc1ccc(C(=O)NNC(=O)c2ccc([N+](=O)[O-])cc2)cc1 returned LASV entry inh 7%[46.1 µM], HCMV inh 30, FMDV antiviral 2% and Marburg entry inh 2%[46.1 µM].
Cc1cccnc1NC(=O)c1ccc([N+](=O)[O-])o1 was read as LASV entry inh -22%, HCMV inh -76*, FMDV antiviral -2% and Marburg entry inh 5%.
Screening C=C(C)CSc1cc(C)c(C#N)c2nc3ccccc3n12 returned LASV entry inh inconclusive, HCMV inh -75*, FMDV antiviral inconclusive and Marburg entry inh inconclusive.
C=CC[C@@H](Cc1ccc(F)cc1)C(=O)OC[C@@H]1CCCN1C(=O)[C@H](CC=C)CC(=O)N(CCO)Cc1ccccc1 was read as HCMV inh -36 and FMDV antiviral -19%.
Cc1cccc(CN2C(=O)N/C(=C/c3ccc(C)s3)C2=O)c1 was read as LASV entry inh 3.2µM*, HCMV inh 2, FMDV antiviral 2% and Marburg entry inh inconclusive.
CCC[C@H](N[C@@H](CCC)[C@H](O)c1ccccc1)[C@H](O)c1ccccc1 was read as LASV entry inh -28%[46.1 µM], HCMV inh inconclusive, FMDV antiviral -7% and Marburg entry inh 8.9µM*.
`C/C(N)=C(/C#N)C(=O)COC(=O)c1cccc(C)c1O` gave HCMV inh -38 and FMDV antiviral 22%.
